# Source: PubChem BioAssay (NCATS)
# Results filed as inconclusive are left out. A call without a number means that no potency is given here. Calls of active or inactive are those of the source. Unless noted, the call rests on the fitted dose curve; in most records, active means well fitted curve in the direction sought with a large enough effect; inconclusive means small, poorly fitted or top-dose-only effect, or another doubt; inactive means no such curve, though single readings can be large; an effect the other way counts as inactive or inconclusive.
# Assays:
# [1] = target: ATP-dependent 6-phosphofructokinase (Trypanosoma brucei brucei) (UniProt O15648); experiment: qHTS Assay to Find Inhibitors of T. brucei phosphofructokinase: hit validation (AID 492961);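 further: luminescence reports ADP formed as PFK phosphorylates fructose-6-phosphate with ATP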
# Sequence of ATP-dependent 6-phosphofructokinase (Trypanosoma brucei brucei) (O15648 whole entry, looked up): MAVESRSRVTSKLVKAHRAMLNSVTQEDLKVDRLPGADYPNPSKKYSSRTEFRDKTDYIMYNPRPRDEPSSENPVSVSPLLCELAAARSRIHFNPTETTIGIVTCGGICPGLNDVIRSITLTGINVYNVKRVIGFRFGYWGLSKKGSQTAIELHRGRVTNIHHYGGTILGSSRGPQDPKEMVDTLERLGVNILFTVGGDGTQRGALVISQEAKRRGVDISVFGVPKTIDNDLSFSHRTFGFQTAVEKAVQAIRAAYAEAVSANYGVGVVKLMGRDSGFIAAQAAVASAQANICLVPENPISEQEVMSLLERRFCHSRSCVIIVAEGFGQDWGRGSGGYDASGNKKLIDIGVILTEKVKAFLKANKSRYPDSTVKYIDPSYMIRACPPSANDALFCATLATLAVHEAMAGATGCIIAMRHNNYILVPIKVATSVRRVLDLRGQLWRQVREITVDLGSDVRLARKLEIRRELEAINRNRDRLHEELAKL
# Summary of the method: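 Inhibition of parasite PFK is measured as reduced ADP formation, quantified via luciferase after ATP depletion. Assay used 0.1 mM ATP, 0.5 mM F6P, 1.25 nM enzyme, 45 min incubation.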
# [2] = target: Ubiquitin carboxyl-terminal hydrolase 1 (Homo sapiens) (UniProt O94782); experiment: Inhibitors of USP1/UAF1: Pilot qHTS (AID 504865);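 further: rhodamine fluorescence freed from ubiquitin-rhodamine substrate followed over time; top concentration of the series differs between compounds; nearly all actives have a fitted effect of over 35% in size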
# Sequence of Ubiquitin carboxyl-terminal hydrolase 1 (Homo sapiens) (O94782 whole entry, looked up): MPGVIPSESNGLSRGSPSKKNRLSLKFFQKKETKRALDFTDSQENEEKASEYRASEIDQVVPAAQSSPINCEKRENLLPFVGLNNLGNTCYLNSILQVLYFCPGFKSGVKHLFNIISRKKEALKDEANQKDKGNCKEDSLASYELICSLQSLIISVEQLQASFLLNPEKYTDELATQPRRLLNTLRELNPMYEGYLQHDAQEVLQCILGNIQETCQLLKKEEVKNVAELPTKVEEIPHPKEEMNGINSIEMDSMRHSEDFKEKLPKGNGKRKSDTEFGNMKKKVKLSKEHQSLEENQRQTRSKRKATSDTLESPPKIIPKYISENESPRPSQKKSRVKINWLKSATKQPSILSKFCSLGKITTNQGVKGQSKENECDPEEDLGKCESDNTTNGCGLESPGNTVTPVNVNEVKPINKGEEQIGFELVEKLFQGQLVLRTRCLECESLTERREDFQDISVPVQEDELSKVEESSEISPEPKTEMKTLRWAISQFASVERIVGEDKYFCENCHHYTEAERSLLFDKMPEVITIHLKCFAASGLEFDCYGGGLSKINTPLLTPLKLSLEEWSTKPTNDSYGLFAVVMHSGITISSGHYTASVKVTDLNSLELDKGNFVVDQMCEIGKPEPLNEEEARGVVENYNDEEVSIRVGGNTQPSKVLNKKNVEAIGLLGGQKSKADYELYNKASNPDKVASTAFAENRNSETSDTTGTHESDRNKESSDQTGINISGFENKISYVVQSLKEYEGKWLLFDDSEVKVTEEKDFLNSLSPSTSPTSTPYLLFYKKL
# Summary of the method: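 In 50mM HEPES pH 7.8 containing 0.5mM EDTA, 1mM TCEP, 0.1 mg/ml BSA and 0.01% Tween-20, 1nM USP1/UAF1 is exposed to compound for 15 min, then Ub-Rho (150nM final) is added and fluorescence is read over time.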
# [3] = target: Luciferin 4-monooxygenase (Photinus pyralis) (UniProt P08659); experiment: Biochemical firefly luciferase enzyme assay for NPC (AID 624030);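 further: purified P. pyralis luciferase at 10 nM with luciferin and ATP substrate; nearly all actives have a fitted effect of over 70% in size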
# Sequence of Luciferin 4-monooxygenase (Photinus pyralis) (P08659 whole entry, looked up): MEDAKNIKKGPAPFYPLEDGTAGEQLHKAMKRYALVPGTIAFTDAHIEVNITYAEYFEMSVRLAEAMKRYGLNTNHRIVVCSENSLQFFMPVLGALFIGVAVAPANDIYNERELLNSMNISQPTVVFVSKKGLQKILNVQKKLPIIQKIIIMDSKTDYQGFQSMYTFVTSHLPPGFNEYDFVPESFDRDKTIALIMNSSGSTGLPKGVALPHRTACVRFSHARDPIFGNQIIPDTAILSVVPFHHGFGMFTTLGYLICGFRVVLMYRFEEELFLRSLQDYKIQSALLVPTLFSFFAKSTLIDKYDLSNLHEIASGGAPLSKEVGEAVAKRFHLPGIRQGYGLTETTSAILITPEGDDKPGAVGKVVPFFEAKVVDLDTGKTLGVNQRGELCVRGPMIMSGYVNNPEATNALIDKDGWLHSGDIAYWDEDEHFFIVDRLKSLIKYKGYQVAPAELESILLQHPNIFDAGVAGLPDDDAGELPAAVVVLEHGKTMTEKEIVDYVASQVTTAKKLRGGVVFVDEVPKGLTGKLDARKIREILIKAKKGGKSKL
# Summary of the method: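 Purified P. pyralis luciferase at 10 nM in 50 mM Tris Acetate (final), luminescence read within 5 minutes of enzyme addition to compounds. Activity normalised to PTC124 versus DMSO; concentration-response curves classed by r2, magnitude and activity.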
# [4] = S16 Schwann cell viability assay (CellTiter-Glo assay) (AID 624031);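 further: cellular ATP luminescence as a viability measure; nearly all actives have a fitted effect of over 70% in size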
# Summary of the method: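 Native S16 rat Schwann cells, 500-750 cells/well in DMEM with 10% FBS, dosed with compound after overnight culture and incubated 24h at 37 degree Celsius/5% CO2. Viability by CellTiter-Glo luminescence; % activity normalized to no-cell wells and DMSO-treated cells.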
# [5] = S16 Schwann cell PMP22 intronic element beta-lactamase assay (AID 624044; calls by dose curve; further: potency means the concentration at half of the fitted maximal effect; nearly all actives have a fitted effect of over 15% in size)
# Summary of the method: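 Beta-lactamase reporter under a PMP22 intronic regulatory element in stable S16 rat Schwann cells; 24 h compound exposure. 460 nm blue signal normalized between DMSO (0%) and potassium clavulanate, with 535 nm FRET tracking viability; curves classed by r2 and response.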
# Furin (Homo sapiens) = Furin (Homo sapiens) (UniProt P09958); experiment: Furin counterscreen qHTS for Zika virus inhibitors (AID 1347149);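 further: purified recombinant full-length human furin enzyme at 5 nM; fluorescence gain from furin cutting a BOC-RVRR-AMC peptide substrate over 15 min; top concentration of the series differs between compounds; nearly all actives have a fitted effect of over 70% in size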
# Sequence of Furin (Homo sapiens) (P09958 whole entry, looked up): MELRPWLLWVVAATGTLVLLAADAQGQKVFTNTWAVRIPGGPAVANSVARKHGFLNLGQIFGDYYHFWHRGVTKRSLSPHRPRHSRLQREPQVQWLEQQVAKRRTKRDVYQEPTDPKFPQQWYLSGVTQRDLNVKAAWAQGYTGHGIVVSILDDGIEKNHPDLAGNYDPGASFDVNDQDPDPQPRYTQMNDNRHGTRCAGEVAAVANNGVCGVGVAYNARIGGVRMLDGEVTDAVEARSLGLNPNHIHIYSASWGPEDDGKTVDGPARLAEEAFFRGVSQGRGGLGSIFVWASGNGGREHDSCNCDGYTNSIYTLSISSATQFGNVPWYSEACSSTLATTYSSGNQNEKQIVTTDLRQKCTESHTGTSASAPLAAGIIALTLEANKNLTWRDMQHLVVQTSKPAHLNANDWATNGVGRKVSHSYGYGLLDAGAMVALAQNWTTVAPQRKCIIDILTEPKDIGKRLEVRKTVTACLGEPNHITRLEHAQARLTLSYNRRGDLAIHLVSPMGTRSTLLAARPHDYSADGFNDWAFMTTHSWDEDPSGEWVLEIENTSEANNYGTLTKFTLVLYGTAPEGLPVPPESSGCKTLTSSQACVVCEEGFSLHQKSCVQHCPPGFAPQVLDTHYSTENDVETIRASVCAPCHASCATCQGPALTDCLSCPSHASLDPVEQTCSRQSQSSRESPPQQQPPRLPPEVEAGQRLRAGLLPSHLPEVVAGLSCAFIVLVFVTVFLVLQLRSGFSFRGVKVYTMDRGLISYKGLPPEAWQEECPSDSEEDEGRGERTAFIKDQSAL
# Summary of the method: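 Counterscreen measures cleavage of 2 microM BOC-RVRR-AMC, below its ~15 microM Km, by 5 nM full-length human furin at pH 7.0 after a 15-min compound preincubation. Inhibition derives from the 15-min fluorescence increase at 37C.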
# [6] = test system: Zika virus NS2B-NS3 protease (unlinked); experiment: Optimization of GU AMC qHTS for Zika virus inhibitors: Unlinked NS2B-NS3 protease assay (AID 1347151); further: nearly all actives have a fitted effect of over 80% in size
# Summary of the method: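 Unlinked protease (25 nM final); buffer 10 mM Tris-HCl pH 8.0 + 0.01% Tween 20; AMC substrate; 15 min RT, dark; Δfluorescence normalized to no-inhibitor/no-enzyme controls; 4-parameter Hill fit.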
# [7] = Vero cells viability qHTS for Zika virus inhibitors (AID 1347167)
# Summary of the method: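 qHTS titration; 24-48 h compound exposure, 37 degrees C/5% CO2; DMEM, 4% FBS; CellTiter Glo ATP luminescence.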
# [8] = qHTS profiling for inhibitors of Plasmodium falciparum proliferation (AID 504749); further: nearly all actives have a fitted effect of over 60% in size; further: potency means the concentration at half of the fitted maximal effect; conditions: P. falciparum in erythrocytes, SYBR Green DNA, 72 h, at 28.7 µM (top of the series)
# Summary of the method: (§1)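 Each compound contacts P. falciparum-infected red blood cells for 72 h at 37 C; lysis buffer (Tris, EDTA, saponin, Triton X, SYBR Green I) is added and fluorescence measured next morning; values normalized to controls.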
# 3D7 = experiment: as above; conditions: P. falciparum in erythrocytes, SYBR Green DNA, 72 h; series mostly up to 28.7 µM
# Summary of the method: as §1
# AS120 = experiment: as above; conditions: P. falciparum in erythrocytes, SYBR Green DNA, 72 h; series mostly up to 28.7 µM
# Summary of the method: as §1
# ATS95 = experiment: as above; conditions: P. falciparum in erythrocytes, SYBR Green DNA, 72 h; series mostly up to 28.7 µM
# Summary of the method: as §1
# C2A = experiment: as above; conditions: P. falciparum in erythrocytes, SYBR Green DNA, 72 h; series mostly up to 28.7 µM
# Summary of the method: as §1
# CP185 = experiment: as above; conditions: P. falciparum in erythrocytes, SYBR Green DNA, 72 h; series mostly up to 28.7 µM
# Summary of the method: as §1
# CP191 = experiment: as above; conditions: P. falciparum in erythrocytes, SYBR Green DNA, 72 h; series mostly up to 28.7 µM
# Summary of the method: as §1
# CP192 = experiment: as above; conditions: P. falciparum in erythrocytes, SYBR Green DNA, 72 h; series mostly up to 28.7 µM
# Summary of the method: as §1
# CP201 = experiment: as above; conditions: P. falciparum in erythrocytes, SYBR Green DNA, 72 h; series mostly up to 28.7 µM
# Summary of the method: as §1
# CP211 = experiment: as above; conditions: P. falciparum in erythrocytes, SYBR Green DNA, 72 h; series mostly up to 28.7 µM
# Summary of the method: as §1
# CP215 = experiment: as above; conditions: P. falciparum in erythrocytes, SYBR Green DNA, 72 h; series mostly up to 28.7 µM
# Summary of the method: as §1
# CP237 = experiment: as above; conditions: P. falciparum in erythrocytes, SYBR Green DNA, 72 h; series mostly up to 28.7 µM
# Summary of the method: as §1
# CP238 = experiment: as above; conditions: P. falciparum in erythrocytes, SYBR Green DNA, 72 h; series mostly up to 28.7 µM
# Summary of the method: as §1
# CP247 = experiment: as above; conditions: P. falciparum in erythrocytes, SYBR Green DNA, 72 h; series mostly up to 28.7 µM
# Summary of the method: as §1
# CP250 = experiment: as above; conditions: P. falciparum in erythrocytes, SYBR Green DNA, 72 h; series mostly up to 28.7 µM
# Summary of the method: as §1
# CP252 = experiment: as above; conditions: P. falciparum in erythrocytes, SYBR Green DNA, 72 h; series mostly up to 28.7 µM
# Summary of the method: as §1
# CP256 = experiment: as above; conditions: P. falciparum in erythrocytes, SYBR Green DNA, 72 h; series mostly up to 28.7 µM
# Summary of the method: as §1
# CP262 = experiment: as above; conditions: P. falciparum in erythrocytes, SYBR Green DNA, 72 h; series mostly up to 28.7 µM
# Summary of the method: as §1
# CP266 = experiment: as above; conditions: P. falciparum in erythrocytes, SYBR Green DNA, 72 h; series mostly up to 28.7 µM
# Summary of the method: as §1
# CP269 = experiment: as above; conditions: P. falciparum in erythrocytes, SYBR Green DNA, 72 h; series mostly up to 28.7 µM
# Summary of the method: as §1
# CP291 = experiment: as above; conditions: P. falciparum in erythrocytes, SYBR Green DNA, 72 h; series mostly up to 28.7 µM
# Summary of the method: as §1
# CP305 = experiment: as above; conditions: P. falciparum in erythrocytes, SYBR Green DNA, 72 h; series mostly up to 28.7 µM
# Summary of the method: as §1
# CP315 = experiment: as above; conditions: P. falciparum in erythrocytes, SYBR Green DNA, 72 h; series mostly up to 28.7 µM
# Summary of the method: as §1
# CP325 = experiment: as above; conditions: P. falciparum in erythrocytes, SYBR Green DNA, 72 h; series mostly up to 28.7 µM
# Summary of the method: as §1
# CP329 = experiment: as above; conditions: P. falciparum in erythrocytes, SYBR Green DNA, 72 h; series mostly up to 28.7 µM
# Summary of the method: as §1
# DFO2036 = experiment: as above; conditions: P. falciparum in erythrocytes, SYBR Green DNA, 72 h; series mostly up to 28.7 µM
# Summary of the method: as §1
# DIV30 = experiment: as above; conditions: P. falciparum in erythrocytes, SYBR Green DNA, 72 h; series mostly up to 28.7 µM
# Summary of the method: as §1
# Dd2 = experiment: as above; conditions: P. falciparum in erythrocytes, SYBR Green DNA, 72 h; series mostly up to 28.7 µM
# Summary of the method: as §1
# ECU = experiment: as above; conditions: P. falciparum in erythrocytes, SYBR Green DNA, 72 h; series mostly up to 28.7 µM
# Summary of the method: as §1
# FAB9 = experiment: as above; conditions: P. falciparum in erythrocytes, SYBR Green DNA, 72 h; series mostly up to 28.7 µM
# Summary of the method: as §1
# HB3 = experiment: as above; conditions: P. falciparum in erythrocytes, SYBR Green DNA, 72 h; series mostly up to 28.7 µM
# Summary of the method: as §1
# JCK = experiment: as above; conditions: P. falciparum in erythrocytes, SYBR Green DNA, 72 h; series mostly up to 28.7 µM
# Summary of the method: as §1
# PC15 = experiment: as above; conditions: P. falciparum in erythrocytes, SYBR Green DNA, 72 h; series mostly up to 28.7 µM
# Summary of the method: as §1
# PC26 = experiment: as above; conditions: P. falciparum in erythrocytes, SYBR Green DNA, 72 h; series mostly up to 28.7 µM
# Summary of the method: as §1
# PC49 = experiment: as above; conditions: P. falciparum in erythrocytes, SYBR Green DNA, 72 h; series mostly up to 28.7 µM
# Summary of the method: as §1
# SC27B = experiment: as above; conditions: P. falciparum in erythrocytes, SYBR Green DNA, 72 h; series mostly up to 28.7 µM
# Summary of the method: as §1
# TAB113 = experiment: as above; conditions: P. falciparum in erythrocytes, SYBR Green DNA, 72 h; series mostly up to 28.7 µM
# Summary of the method: as §1
# TAB165 = experiment: as above; conditions: P. falciparum in erythrocytes, SYBR Green DNA, 72 h; series mostly up to 28.7 µM
# Summary of the method: as §1
# W2 = experiment: as above; conditions: P. falciparum in erythrocytes, SYBR Green DNA, 72 h; series mostly up to 28.7 µM
# Summary of the method: as §1
smiles,measurement,setting,value
O=C1c2cccc3c2[C@@H](CCC3)CN1[C@@H]1CN2CCC1CC2,outcome,[1],inactive
same,Potency,[2],inactive
same,Potency,[3],inactive
same,outcome,[4],inactive
same,Potency,[5],11.2 µM (active)
same,Potency,Furin (Homo sapiens),inactive
same,Potency,[6],inactive
same,Potency,[7],inactive
same,"activity, negative = inhibition",[8]; parasite line A,-7.65% (inactive)
same,"activity, negative = inhibition",[8]; parasite line B,6.33% (inactive)
same,Potency,3D7,inactive
same,Potency,AS120,inactive
same,Potency,ATS95,inactive
same,Potency,C2A,inactive
same,Potency,CP185,inactive
same,Potency,CP191,inactive
same,Potency,CP192,inactive
same,Potency,CP201,inactive
same,Potency,CP211,inactive
same,Potency,CP215,inactive
same,Potency,CP237,10 µM (active)
same,Potency,CP238,inactive
same,Potency,CP247,inactive
same,Potency,CP250,inactive
same,Potency,CP252,inactive
same,Potency,CP256,inactive
same,Potency,CP262,inactive
same,Potency,CP266,inactive
same,Potency,CP269,inactive
same,Potency,CP291,inactive
same,Potency,CP305,inactive
same,Potency,CP315,inactive
same,Potency,CP325,inactive
same,Potency,CP329,inactive
same,Potency,DFO2036,inactive
same,Potency,DIV30,inactive
same,Potency,Dd2,12.6 µM (active)
same,Potency,ECU,inactive
same,Potency,FAB9,inactive
same,Potency,HB3,inactive
same,Potency,JCK,inactive
same,Potency,PC15,inactive
same,Potency,PC26,inactive
same,Potency,PC49,inactive
same,Potency,SC27B,inactive
same,Potency,TAB113,inactive
same,Potency,TAB165,inactive
same,Potency,W2,6.75 µM (active)
